According to PubChem BioAssay AID1159580 (chemical genetic matrix, 2015):
Values joined by “and” are separate entries in the source; they are usually repeats but may differ in a detail not shown here. Equal values may be shown once. In all, about 5,500 compounds went through this assay and about 2,000 (36%) were called active. Inconclusive results (about 18%) are left out. Cut-off read from the data, not from the text of the source: active = normalized growth mostly below about 0.91 (no sharp cut-off); inconclusive = no clear call, values can overlap the other calls; inactive = mostly above about 0.92. This is one part of the list.

Test: chemical genetic growth profiling, strain panel (AID 1159580);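 note: tested at 20 µM; growth read once vehicle control cultures reached saturation at 30 °C; 1 = growth at the plate median or of vehicle wells; lower values mean less growth of the strain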
Conditions: S. cerevisiae deletion strains, growth OD

Measured: normalized growth

Nc1ccc(S(=O)(=O)NC(=O)c2ccccc2)cc1
inactive: locus YAL013W, strain DEP1, hits give low values 1.01 | locus YAL021C, strain ccr4, hits give low values 0.985 | locus YAL026C, strain drs2, hits give low values 1 | locus YAL030W, strain snc1, hits give low values 1.01 | locus YBL061C, strain skt5, hits give low values 0.99 | locus YBR009C, strain hhf1, hits give low values 0.959 | locus YBR021W, strain FUR4, hits give low values 1.04 | locus YBR023C, strain chs3, hits give low values 0.995 | locus YBR171W, strain sec66, hits give low values 0.992 | locus YBR229C, strain ROT2, hits give low values 1.01 | locus YBR231C, strain swc5, hits give low values 0.992 | locus YBR279W, strain paf1, hits give low values 0.985 | locus YCL011C, strain gbp2, hits give low values 1 | locus YCL016C, strain dcc1, hits give low values 1.01 | locus YCL029C, strain bik1, hits give low values 1.02 | locus YCL061C, strain MRC1, hits give low values 0.979 | locus YCL069W, strain vba3, hits give low values 0.968 | locus YCR088W, strain abp1, hits give low values 0.978 | locus YDL005C, strain med2, hits give low values 0.992 | locus YDL035C, strain GPR1, hits give low values 1.01 | locus YDL040C, strain nat1, hits give low values 0.998 | locus YDL074C, strain BRE1, hits give low values 1.01 | locus YDL101C, strain DUN1, hits give low values 1.01 | locus YDL134C, strain PPH21, hits give low values 1.02 | locus YDL185W, strain tfp1, hits give low values 0.999 | locus YDL192W, strain arf1, hits give low values 1.02 | locus YDR001C, strain nth1, hits give low values 0.975 | locus YDR069C, strain doa4, hits give low values 0.973 | locus YDR101C, strain arx1, hits give low values 1.02 | locus YDR137W, strain rgp1, hits give low values 0.959 | locus YDR159W, strain sac3, hits give low values 0.948 | locus YDR162C, strain NBP2, hits give low values 1 | locus YDR195W, strain ref2 0.957 | locus YDR297W, strain sur2, hits give low values 0.997 | locus YDR318W, strain mcm21, hits give low values 1.03 | locus YDR334W, strain swr1, hits give low values 0.934 | locus YDR335W, strain msn5, hits give low values 0.985 | locus YDR388W, hits give low values 1.02 | locus YDR392W, strain spt3, hits give low values 1.01 | locus YDR502C, strain sam2, hits give low values 1.03 | locus YEL003W, strain gim4, hits give low values 0.99 | locus YEL037C, strain rad23, hits give low values 0.988 | locus YEL061C, strain CIN8 (second series), hits give low values 0.993 | locus YEL061C, strain CIN8, hits give low values 1.01 | locus YER015W, strain faa2, hits give low values 0.998 | locus YER016W, strain bim1, hits give low values 0.974 | locus YER110C, hits give low values 1.03 | locus YER111C, strain swi4, hits give low values 1.01 | locus YER155C, strain BEM2 (second series), hits give low values 1.02 | locus YER155C, strain BEM2, hits give low values 1.01 | locus YER167W, strain BCK2, hits give low values 1 | locus YFR010W, strain ubp6, hits give low values 0.951 | locus YGL078C, strain dbp3, hits give low values 1.02 | locus YGL086W, strain mad1, hits give low values 1.01 | locus YGL167C, strain pmr1, hits give low values 0.964 | locus YGL173C, strain kem1, hits give low values 0.986 | locus YGL227W, strain vid30, hits give low values 0.967 | locus YGL240W, strain doc1, hits give low values 0.998 | locus YGL248W, strain PDE1, hits give low values 1 | locus YGL253W, strain hxk2, hits give low values 0.989 | locus YGR135W, strain pre9, hits give low values 1.02 | locus YGR252W, strain gcn5, hits give low values 0.997 | locus YHR013C, strain ard1, hits give low values 0.98 | locus YHR027C, strain rpn1, hits give low values 0.993 | locus YHR030C, strain SLT2, hits give low values 1.01 and 0.995 | locus YHR079C, strain IRE1 (second series), hits give low values 1.01 | locus YHR079C, strain IRE1, hits give low values 0.98 | locus YHR094C, strain hxt1, hits give low values 1.01 | locus YHR129C, strain ARP1, hits give low values 0.996 | locus YHR142W, strain chs7, hits give low values 0.997 | locus YHR200W, strain rpn10, hits give low values 1.02 | locus YIL066C, strain RNR3, hits give low values 1.01 | locus YIL073C, strain SPO22, hits give low values 1.06 | locus YIL125W, strain kgd1, hits give low values 1.01 | locus YIR030C, strain dcg1, hits give low values 1.02 | locus YJL092W, strain hpr5, hits give low values 0.993 | locus YJL095W, strain BCK1 (second series), hits give low values 0.996 | locus YJL095W, strain BCK1, hits give low values 0.994 and 0.999 | locus YJL115W, strain asf1, hits give low values 0.999 | locus YJL129C, strain trk1, hits give low values 0.983 | locus YJL134W, strain LCB3, hits give low values 1.01 | locus YJL154C, strain vps35, hits give low values 0.99 | locus YJL164C, strain tpk1, hits give low values 0.979 | locus YJL166W, strain qcr8, hits give low values 0.983 | locus YJL168C, strain set2, hits give low values 1.01 | locus YJL187C, strain SWE1 (second series), hits give low values 1.01 | locus YJL187C, strain SWE1, hits give low values 0.992 | locus YJR043C, strain POL32, hits give low values 1.01
